Screens (PubChem BioAssay)
STAT3 blocker: IL-6 driven STAT3 reporter inhibitors, primary screen, U3A cells, luciferase, luminescence, MLSCN library; inhibition, % at 5.5 µM; 0.89% of 190,000 active; AID 862, 2007; IL-6 STAT3-luciferase reporter; host cell line lacks STAT1;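 active = inhibition above the mean inhibition across all screened compounds plus 3 SD, cut at about 44% in these data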;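 note: 0% = DMSO only wells and 100% = 100 µM nifuroxazide control wells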
TRAIL sens C8: viability loss with TRAIL in NB7+C8 cells, primary screen, TRAIL sensitizer project, cell-based, ATPlite luminescence | inhibition (viability loss, TRAIL sensitization), % at 10 µM | 1% of 360,000 active | AID 624354, 2012;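 active = compounds causing at least 50% loss of cell viability in the single-dose screen, relative to plate controls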
STAT1 inh: STAT1 signaling inhibitors, primary screen, cell-based, HTS, luciferase reporter. inhibition, % at 5.5 µM. NIH 3T3 STAT1-luciferase reporter, IFN-gamma, luminescence. 0.35% of 200,000 active;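 active = inhibition above a set limit, the mean inhibition across all tested compounds plus 3 SD, cut at about 34% in these data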;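 note: 0% = IFN-gamma with DMSO and 100% = IFN-gamma with 300 µM nifuroxazide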
PPC-1+TRAIL kill: compounds killing PPC-1 cancer cells with TRAIL present, primary screen, TRAIL potentiator project, ATPLite luminescence, uHTS | 0.41% of 220,000 active | PPC-1 cells + TRAIL, ATPLite viability luminescence | cell killing (% activity), % at 4 µM or 5 µM;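 active = cell killing above 50% in the first pass at 4 µM, then a duplicate retest at 5 µM averaging 50% or more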;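 note: plate controls were cells with TRAIL plus DMSO for no effect and medium-only wells lacking cells for full effect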
Platelet DG rel: inhibitors of platelet dense granule secretion, primary screen, cell-based, MLPCN, human platelets. human platelet-rich plasma, SFLLRN dense granule ATP release, luminescence. inhibition, %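 (compounds screened at 7.5 µM in platelet-rich plasma)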. 0.22% of 300,000 active. AID 1663, 2009;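 active = mean replicate score, as percent of positive control, at or above 50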
* hit, by the source's call. In the library only some 1.6% were active in any assay of this set; here they are far more common.

Screening COc1ccc(S(=O)(=O)/N=C2\C=C(Nc3ccc(O)cc3)C(=O)c3ccccc32)cc1 returned TRAIL sens C8 96* and Platelet DG rel 10.
Screening O=C1c2cccc(O)c2C(=O)c2c(O)cc(CO)cc21 returned Platelet DG rel 1.
`OCC1OC(n2cnc3c(NCc4ccccc4O)ncnc32)C(O)C1O` (centres undefined) gave TRAIL sens C8 76*.
For O=C(Oc1ccc2ccccc2c1Cl)N1CCCCCC1 the results were STAT3 blocker 3, TRAIL sens C8 53*, STAT1 inh -81, PPC-1+TRAIL kill 17 and Platelet DG rel -11.
For N/C(=N\OC(=O)c1ccc(Cl)cc1)c1cccnc1 the results were STAT3 blocker 16, TRAIL sens C8 91*, STAT1 inh -38, PPC-1+TRAIL kill 26 and Platelet DG rel 2.
For O=c1cc(-c2ccc(O)cc2)oc2ccc3ccccc3c12 the results were TRAIL sens C8 90*.
For O=c1c(-c2ccc3c(c2)OCCO3)coc2cc(OC3OC(CO)C(O)C(O)C3O)ccc12 (centres undefined) the results were TRAIL sens C8 54*, PPC-1+TRAIL kill 14 and Platelet DG rel -5.
C#CCOCCOCCOCCNc1nc(N2CCN(C(=O)CCCCCCCCCCNC(=O)Cn3cc(CCCCCN)nn3)CC2)nc(N2CCN(C(=O)CCCCCCCCCCNC(=O)[C@H](CO)n3cc(CCCCCN)nn3)CC2)n1 was read as TRAIL sens C8 -2.
For COC(=O)c1ccc2nc(-c3ccccc3)c(Cc3ccc(C)cc3)n2c1 the results were TRAIL sens C8 11.
For CN(C)c1ccc(NC(=O)Nc2nc(C(N)C3CCCCC3)cs2)cc1 (centres undefined) the results were TRAIL sens C8 -9.
For COc1ncccc1-c1cc2nc(NCCCN(C)C)n(C)c(=O)c2s1 the results were TRAIL sens C8 6.
Screening COc1ccc2c(C)c(Cl)c(=O)oc2c1 returned STAT3 blocker 28, TRAIL sens C8 -8, STAT1 inh 4, PPC-1+TRAIL kill 0 and Platelet DG rel -7.
`Cc1cc(NC(=O)c2ccc3c(c2)OCCO3)ccc1NC(=O)c1cc2ccccc2o1` gave STAT3 blocker 20, TRAIL sens C8 41, STAT1 inh -11, PPC-1+TRAIL kill 20 and Platelet DG rel -2.
`COc1cccc(C(=O)Nc2ccc(C)cc2)c1` gave STAT3 blocker 21, TRAIL sens C8 28, STAT1 inh -37, PPC-1+TRAIL kill 22 and Platelet DG rel 17.
CCc1ccc2c(Cl)c(C(=O)N/N=C/c3c[nH]c4ccccc34)sc2c1 was read as STAT3 blocker 26, TRAIL sens C8 18, STAT1 inh -8, PPC-1+TRAIL kill -7 and Platelet DG rel -6.
COc1c(OC(C)=O)ccc(/C=C/c2ccc3cccc(OCc4ccccc4)c3n2)c1[N+](=O)[O-] was read as STAT3 blocker -14, TRAIL sens C8 49*, STAT1 inh -2, PPC-1+TRAIL kill 21 and Platelet DG rel -11.
For O=S(=O)(Nc1ccc(C(O)(C(F)(F)F)C(F)(F)F)cc1)c1cccc2ccccc12 the results were TRAIL sens C8 6.
CCCNC(=O)C1(C)CCCN(Cc2cccc(C#N)c2)C1 (centres undefined) was read as TRAIL sens C8 -18.
`CCOC(=O)C1=C[C@@H](c2ccccc2)N(S(=O)(=O)c2ccc(C)cc2)[C@H]1c1ccccc1Cl` gave TRAIL sens C8 -4.
Screening Cc1oc(-c2nc3ccccc3n2C)cc1C(=O)c1ccccc1 returned STAT3 blocker 73*, TRAIL sens C8 80*, STAT1 inh 39* and PPC-1+TRAIL kill 19.
`O=C(NCCCN1CCOCC1)C1(c2ccccc2)CCOCC1` gave STAT3 blocker 0, TRAIL sens C8 -7, STAT1 inh 2, PPC-1+TRAIL kill 6 and Platelet DG rel 2.
O=C(Nc1ccc(N2CCCC2)c(Cl)c1)c1ccc([N+](=O)[O-])o1 was read as STAT3 blocker 10, TRAIL sens C8 88*, STAT1 inh -67 and PPC-1+TRAIL kill 50.
`Cc1ccc(C(=O)Nc2ccc3ccccc3n2)cc1` gave TRAIL sens C8 50* and Platelet DG rel 3.
For Cn1c(NC(=O)c2ccc(F)cc2)nc2ccccc21 the results were TRAIL sens C8 64* and Platelet DG rel 5.
Screening C[C@@H]1CN([C@H](C)CO)C(=O)c2cc(-c3ccc(C(=O)N(C)C)cc3)cnc2O[C@@H]1CN(C)C(=O)c1cccnc1 returned TRAIL sens C8 -6.
